# Bioassay records: PubChem, SRMLSC
# An excerpt weighted towards active compounds, which were near 6.8% of everything screened.
# Autofluor 339: intrinsic fluorescence of library compounds, ex339/em460 – biochemical, MLSMR library, data from DPM-DC assay, artefact control, profiling panel. compound autofluorescence, ex339/em460 nm, NADH buffer; active compounds read high; 1 = no-compound wells, NADH background. fluorescence fold increase at 10 µM. 65,000 tested, 5.5% active. AID 709;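 active = at 10 µM, mean starting fluorescence two-fold or more over control wells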;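 also: signal is the first read of a kinetic run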
# Abs 340nm: compound absorbs light at 340 nm; fold change at 10 µM; compound absorbance at 340 nm, fold over control; 65,000 tested, under 10 active;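 active = at 10 µM dose, initial 340 nm absorbance at least 2 fold that of control wells; inactive = change under 2 fold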;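 also: initial absorbance extrapolated from kinetic A340 decline of NADH oxidation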
# MK inhibit: S. pneumoniae mevalonate kinase inhibition; purified MK, PK/LDH-coupled NADH absorbance 340 nm; 65,000 tested, 0.48% active; inhibition, % at 10 µM;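 active = ranked among the strongest by inhibition in the single 10 µM screen, a fixed top-ranked set picked for dose follow-up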
# Spn DPM-DC inh: inhibitors of Streptococcus pneumoniae diphosphomevalonate decarboxylase | AID 556 | 65,000 tested, 0.49% active | calls only at 10 µM | purified DPM-DC, PK/LDH coupled NADH fluorescence;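 active = the 320 compounds with the highest percent inhibition in the single-dose primary screen, excluding strongly autofluorescent ones, cut at about 32% in these data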;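 also: kinetic rate of NADH fluorescence loss reporting ADP formed by the decarboxylase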
# NADH enzymes: inhibitors of enzymes used to reach an NAD/NADH endpoint; AID 774; coupled PK/LDH NADH assays, four targets; 65,000 tested, 0.02% active; IC50, µM (titrated, usually from 10 µM), for inactives: at the highest dose inhibition;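 active = single-dose screening hits from any of four coupled enzyme assays that gave an IC50 when retested across doses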;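 also: the DPM-DC format reads NADH fluorescence rather than 340 nm absorbance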
# Spn PMK inh: blocks S. pneumoniae phosphomevalonate kinase; inhibition, % at 10 µM; 65,000 tested, 0.49% active; AID 539; purified PMK, PK/LDH-coupled NADH absorbance 340 nm;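 active = top-ranked compounds by inhibition in the single 10 µM screen, taking a fixed number of the strongest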;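 also: 0% = full reaction with DMSO carrier and 100% = background rate without enzyme reaction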
# Numbers without * were called inactive; i = inactive; . = no result given; + = active, no number.
SMILES,Autofluor 339,Abs 340nm,MK inhibit,Spn DPM-DC inh,NADH enzymes,Spn PMK inh
Cc1oc2c(CN3CCCC3)c(O)ccc2c(=O)c1Oc1ccccc1Br,3.9*,1.1,10,.,6%,2
Oc1ccccc1Cn1c(-c2ccccc2O)nc2ccccc21,3.8*,1.1,6,.,9%,11
O=C(NCc1n[nH]c(=S)n1-c1ccccc1)c1ccco1,1.1,1,41*,i,17%,9
Cc1cc(NCCOCCO)n2ncc(-c3ccc(Cl)cc3)c2n1,2.6*,1,11,i,15%,9
CC1(C)Cc2cccc(OCC(=O)N3CCN(S(=O)(=O)c4ccccc4)CC3)c2O1,1,1,0,i,6%,17
CCOC(=O)C1CCN(Cc2nc3ccc(Cl)cc3n2CCO)CC1,1.1,0.99,8,i,10%,22
O=C(c1cccs1)c1ccc(-c2cccs2)s1,2.4*,1.1,8,i,18%,14
CC(C)(C)NC(=O)CSc1nnc(-c2ccccn2)n1-c1ccccc1,1,0.98,3,i,5%,28*
COc1ccc(N(CC(=O)NCc2cccs2)S(=O)(=O)c2c(C)n[nH]c2C)cc1,1,1,30,i,13%,10
CCCCn1c(=NC(=O)c2cccnc2)c(C(=O)OCC)cc2c(=O)n3ccccc3nc21,2.3*,1,9,.,10%,11
Cn1c2ccc(F)cc2c2ncn(CCN3CCOCC3)c(=O)c21,1.7,1,9,i,6%,12
CN(Cc1ccccc1)c1oc(-c2ccco2)nc1C#N,3.9*,1,16,.,17%,17
c1coc(CNc2ncnc3nc[nH]c23)c1,1.1,1,14,i,5%,0
COCCn1c(=O)c2c3c(sc2n(CC(N)=O)c1=O)CCCC3,1.1,1,4,i,3%,1
Cc1cc(C)n2nc(SCc3cc(=O)n4ccccc4n3)nc2n1,1.6,1,3,i,4%,22
COc1ccc2c(c1)cc(C(=O)O)n2C,2.5*,1,0,i,15%,17
CCCn1nc(-c2ccccc2)c2nc3ccccc3nc21,2.4*,1.1,3,i,4%,8
O=C(Cn1nc(Cl)nc1Cl)c1cc2ccccc2oc1=O,2.2*,0.97,8,i,12%,13
CN(C)CCN(Cc1ccccc1)c1ccccn1,1,0.99,6,i,2%,0
O=C(OCC#CCSc1nnc(-c2cccc3ccccc23)o1)c1cccs1,2.2*,1.1,8,i,4%,3
Cc1ccc(-c2nnc(-c3ccc(Br)cc3)o2)o1,3.4*,1,6,.,2%,6
COc1ccccc1NC(=O)CSc1nc(O)cc(=O)n1-c1ccccc1OC,0.95,1,7,+,16%,6
CC1CCN(S(=O)(=O)c2ccc3[nH]cc(C(=O)NCCN4CCOCC4)c(=O)c3c2)CC1,1.8,1,0,.,2%,12
CN(C)c1ccc(NC(=O)Cn2c(=O)n(Cc3ccccc3)c(=O)c3ccccc32)cc1,1.1,1,11,i,5%,0
Cn1c(SCC2CCCCC2)nnc1-c1ccncc1,1.1,0.95,12,i,10%,18
SMILES,Autofluor 339,Abs 340nm,MK inhibit,Spn DPM-DC inh,NADH enzymes,Spn PMK inh
COc1cc(CN2CCC(C(=O)N3CCN(c4ccccc4F)CC3)CC2)cc(OC)c1OC,1.1,1,39,i,15%,5
CCO/C=C1\C(=O)N(c2ccccc2)C(=O)c2ccccc21,2.2*,1.1,17,.,9%,0
Cc1cc2oc(=O)c3c(c2cc1OC(=O)c1ccco1)CCCC3,1.2,1,5,i,3%,3
COc1ccc(N(C)C(=O)CCC(=O)Nc2ccc3nc(N4CCOCC4)cc(C)c3c2)c(OC)c1,4.8*,1,4,.,9%,13
Cc1ccc2nc(NC(=O)c3ccc(Cl)s3)sc2c1,2.1*,1.1,1,.,3%,5
CCC(=O)N(Cc1ccco1)c1nc(-c2ccccc2)cs1,1,1,0,i,9%,27*
O=C(O)CCCNCc1ccccc1F,1.1,0.98,5,i,5%,11
CCOC(=O)CN(C(=O)CSc1nnc2c(n1)[nH]c1ccc(OC)cc12)c1ccc(F)cc1,1.1,1,10,i,6%,7
COc1ccc(-c2nnc3ccc(SCC(=O)N4CCN(c5ccccc5)CC4)nn23)cc1OC,1.1,0.99,1,i,6%,16
CCc1ccccc1NC(=O)CSC1=C(C#N)C(c2ccc3c(c2)OCO3)C2=C(CCCC2=O)N1 (configuration not stated),1.2,1.1,8,i,4%,4
Cc1cc(C)n2nc3nc(N4CCCCC4)nc(-c4ccco4)c3c2n1,2.1*,1,0,+,10%,20
COc1ccccc1/C=C/CN1CC(C)OC(C)C1 (configuration not stated),1.1,1.1,48*,i,16%,0
CCc1nc(N2CCCC2)c(C#N)c2c1CCCC2,1.6,0.93,0,i,4%,12
COC(=O)c1[nH]c2cccc(OC)c2c1NC(=O)CCN1CC(C)CC(C)C1 (configuration not stated),2.7*,1.1,9,i,13%,9
Cc1ccc2cc3c(NC(=O)c4ccco4)nn(CC(C)C)c3nc2c1,3.9*,1,2,.,3%,3
CCNC(=O)[C@@H]1CCCN1C(=O)[C@H](CCCN=C(N)N)NC(=O)[C@H](CC(C)C)NC(=O)[C@@H](CC(C)C)NC(=O)[C@H](Cc1ccc(O)cc1)NC(=O)[C@H](CO)NC(=O)[C@H](Cc1c[nH]c2ccccc12)NC(=O)[C@H](Cc1cnc[nH]1)NC(=O)[C@@H]1CCC(=O)N1,1.1,1,1,i,0%,0
COc1ccc(C(=O)c2c[nH]c3ccccc23)cc1,1.1,1.1,7,i,3%,1
Cc1ccc2c(c1)-c1cc(C)nn1C(c1sccc1C)N2 (configuration not stated),2.2*,1,12,i,14%,8
COc1cc2c(cc1OC)CN(C(=O)CSc1nnc3scc(-c4ccccc4)n13)CC2,1.1,0.98,5,+,6%,6
COC(=O)CSc1nc(C2CC2)cc(C(F)(F)F)c1C#N,1.1,0.99,0,i,7%,16
CCOc1cc(C(=O)N(C)Cc2cc3cc(OC)ccc3[nH]c2=O)cc(OCC)c1OCC,1.6,1,13,i,6%,13
Cc1cc(CCN2CCC(=O)NC2=O)ccc1OC(C)C,1.1,0.96,11,i,9%,14
C=C(C)Cn1c(NCCC)nc2c1c(=O)n(C)c(=O)n2C,1.1,1,3,i,6%,11
